Screening data from PubChem.
Hits are enriched below; roughly 15% of the tested compounds scored in any of these assays.
DT40 TDP1 no CPT: qHTS for Inhibitors of human tyrosyl-DNA phosphodiesterase 1 (TDP1): qHTS in cells in absence of CPT. DT40 Tdp1-/- hTDP1 cells, no CPT, ATP luminescence, 48 h. Potency, µM (doses to about 46.2 µM), for the others: at the top dose activity change, negative = growth inhibition, usual class: inhibitors. hit rate 15% among 420,000. AID 686978, 2013; note: nearly all actives have a fitted effect of over 55% in size
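Cells were dispensed at 400 per well, compounds added by pin tool, plates incubated ≥48 hr at 37 °C, then CellTiter-Glo added for 30 min at room temperature before luminescence reading. Line: DT40 Tdp1-/- complemented with hTDP1; camptothecin omitted.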
12-LOX inh: Primary qHTS assay for inhibitors of human arachidonate 12S-lipoxygenase (ALOX12): Round 2 | Polyunsaturated fatty acid lipoxygenase ALOX12 (Homo sapiens), P18054 | hit rate 1.1% among 580,000 | purified 12hLO, xylenol orange hydroperoxide absorbance | Potency, µM (doses to about 108 µM), for the others: at the highest dose activity change, negative = inhibition, most hits filed as inhibitors
Target sequence (P18054 whole entry, looked up): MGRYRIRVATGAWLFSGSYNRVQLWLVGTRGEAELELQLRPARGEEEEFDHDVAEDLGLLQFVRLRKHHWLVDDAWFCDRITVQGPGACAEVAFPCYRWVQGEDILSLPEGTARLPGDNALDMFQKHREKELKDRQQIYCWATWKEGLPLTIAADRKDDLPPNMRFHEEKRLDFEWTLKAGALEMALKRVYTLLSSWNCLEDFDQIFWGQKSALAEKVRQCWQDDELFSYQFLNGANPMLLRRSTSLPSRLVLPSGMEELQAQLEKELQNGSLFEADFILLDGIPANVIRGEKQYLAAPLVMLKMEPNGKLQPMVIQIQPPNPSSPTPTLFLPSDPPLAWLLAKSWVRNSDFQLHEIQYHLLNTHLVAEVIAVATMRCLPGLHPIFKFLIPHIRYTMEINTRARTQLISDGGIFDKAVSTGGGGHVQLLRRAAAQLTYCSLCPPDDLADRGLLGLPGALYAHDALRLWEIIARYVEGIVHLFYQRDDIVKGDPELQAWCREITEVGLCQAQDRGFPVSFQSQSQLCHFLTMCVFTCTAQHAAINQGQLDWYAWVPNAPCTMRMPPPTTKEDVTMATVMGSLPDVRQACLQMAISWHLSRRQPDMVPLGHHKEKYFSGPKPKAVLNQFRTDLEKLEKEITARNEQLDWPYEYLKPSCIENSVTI
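Hydroperoxide product was detected by ferrous iron/xylenol orange as the 573 to 405 nm absorbance ratio. Arachidonic acid at 40 uM (final) was turned over for 30 min at room temperature by 150 nM human 12hLO, pH 7.0 Hepes buffer, after 15 min compound preincubation.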
ELG1 DNA repair: qHTS screen for small molecules that inhibit ELG1-dependent DNA repair in human embryonic kidney (HEK293T) cells expressing luciferase-tagged ELG1; HEK293T ELG1-luciferase reporter, luminescence, 16 h; DNA damage induced by 5-fluorouridine; Potency, µM (series often up to 46.1 µM), inactives show at the top dose activity change, negative = inhibition, usual class: inhibitors; hit rate 2.3% among 330,000; note: nearly all actives have a fitted effect of over 55% in size
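5-Fluorouridine DNA damage + compound/DMSO, 2,000 cells/well, 16 h, 37 °C/5% CO2. ONE-Glo, 30 min RT, luminescence. Readout = decrease in reporter signal.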
Gal4-VP16 FLuc: VP16 counterscreen qHTS for inhibitors of ROR gamma transcriptional activity; Drosophila S2 Gal4-VP16 UAS-luciferase, luminescence, 20 h; Potency, µM (doses to about 53.6 µM), for the others: at the highest dose activity, negative = inhibition, hits mostly inhibitors; hit rate 3.5% among 310,000; AID 2546, 2010;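 note: Gal4-VP16 expression switched on by copper sulfate through the metallothionein promoter; nearly all actives have a fitted effect of over 50% in size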
RORgamma inh: qHTS for inhibitors of ROR gamma transcriptional activity. Drosophila S2 Gal4-RORgamma UAS-luciferase reporter, 20 h. AID 2551, 2010. Nuclear receptor ROR-gamma (Mus musculus), P51450. Potency, µM (highest dose often 53.6 µM), for the others: top-dose activity change, negative = inhibition, hits mostly inhibitors. hit rate 5.4% among 310,000; note: nearly all actives have a fitted effect of over 60% in size
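ROR gamma transcriptional activity was tracked as Gal4-UAS luciferase output in stably transfected Drosophila Schneider cells, with compound added 1 hr before 700 uM copper sulfate induction and a 20 hr ambient-temperature incubation.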
DT40 TDP1 CPT: qHTS for Inhibitors of human tyrosyl-DNA phosphodiesterase 1 (TDP1): qHTS in cells in presence of CPT; hit rate 12% among 420,000; Potency, µM (series often up to 46.2 µM), inactives show top-dose activity change, negative = growth inhibition, most hits filed as inhibitors; AID 686979, 2013; chicken DT40 Tdp1-/-;hTDP1 cells + 20 nM CPT, ATP luminescence, 48 h; note: nearly all actives have a fitted effect of over 55% in size
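Cell growth measured by CellTiter-Glo luminescence after a minimum 48 h, 37 C compound exposure with 20 nM CPT in Tdp1-knockout DT40 cells stably expressing hTDP1, seeded 400/well; qHTS titration format.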
Numbers without * were called inactive; ? = inconclusive; / = no result shown; [ ] = dose if it differs, or a comment. Calls come from the whole dose curve; as a rule, active = well fitted curve in the direction sought with a large enough effect; inconclusive = small, poorly fitted or top-dose-only effect, or another doubt; inactive = no such curve, though single readings can be large; an effect the other way counts as inactive or inconclusive. % is set by controls: 0 for no effect and ±100 for the full control effect; potency is the fitted concentration of half-maximal effect.

SMILES | DT40 TDP1 no CPT | 12-LOX inh | ELG1 DNA repair | Gal4-VP16 FLuc | RORgamma inh | DT40 TDP1 CPT
S=C(Nc1ccc(Cl)cc1)NC1CCCCC1 | ? | 1% | 35% | 16µM* | 3.5µM* | ?
COCCn1c(C)c(C)c(S(=O)(=O)c2ccc(F)cc2)c1NC(=O)COC | / | 2% | / | / | / | /
COc1ccc(NC(=O)/C=C/c2cccc(F)c2)cn1 | -26% | -30% | ? | 7% | ? | 7%
COCc1cc(C)nc(OCC(=O)N/N=C/c2ccc(-c3cc([N+](=O)[O-])ccc3C)o2)c1C#N | ? | 0% | -17% | -8%[0.365 µM] | 20% | ?
COc1ccc(N2CCN(C(=O)c3ccccc3F)CC2)c([N+](=O)[O-])c1 | ? | 4% | -3% | -1% | 2% | ?
CCc1cc(=O)oc2c3c(cc(OCC(=O)NCc4ccccn4)c12)OC(C)(C)CC3 | ? | 9% | ? | 0% | 0% | 23µM*
Cc1cccn2c(=O)c3cc(C(=O)NC4CCCCC4C)n(C)c3nc12 (centres undefined) | ? | 8% | 0% | -10% | -12% | -25%
Cc1nn(-c2ccc3nncn3n2)c2c1C(c1ccccc1OCc1ccccc1)CC(=O)N2 (centres undefined) | / | 0% | / | / | / | /
COc1cccc(NC(=O)CN(C)C(=O)CC(C)c2ccccc2)c1 (centres undefined) | 6% | 186% | -6% | -2% | -2% | -10%
CCOc1cc(/C=C2\SC(=O)N(CC(=O)Nc3ccccc3F)C2=O)cc([N+](=O)[O-])c1O | 21µM* | ? | -13% | -3% | 14% | 8.2µM*
COC1=CC(=O)c2c(ccc3ncnc(N)c23)C1=O | 0.29µM* | ? | / | / | / | 0.21µM*
CN(C)S(=O)(=O)c1ccc(C(=O)Nc2ccnn2C2CCCCC2)cc1 | 16µM* | -9% | 26µM* | 1% | 20% | ?
O=C(NC(c1ccc(F)cc1)c1ccc2ccccc2n1)C1CCN(Cc2ccc3ccccc3n2)CC1 (centres undefined) | 18µM* | 16µM* | / | / | / | ?
Fc1ccc(-c2cnc3n2C[C@H](CNCc2ccc4c(c2)OCO4)OC3)cc1 | / | 22µM* | / | / | / | /
CCCn1nc(C(=O)N2CCN(Cc3ccccc3F)CC2)c2ccccc2c1=O | / | -23% | / | / | / | /
Cc1cccc(-c2nnn3c2nc(NCCc2ccc(S(N)(=O)=O)cc2)c2cc(Cl)ccc23)c1 | 5.8µM* | -35% | / | / | / | 9.2µM*
COc1ccc(S(=O)(=O)Nc2ccc3c(c2)n(C)c(=O)n3C)cc1 | -9% | -3% | ? | -8% | 37% | 1%
NC(=O)CSc1nc2ccccc2c(=O)n1CCc1ccccc1 | ? | 7% | -1% | -27% | ? | -15%
Cc1ccc(-n2cnc3cc(C(=O)NCc4ccccc4Cl)ccc32)c(C)c1 | 23µM* | -13% | / | / | / | 23µM*
Cc1noc(C)c1-c1ccc(C(=O)NCCc2ccccc2)c2occc12 | ? | -1% | / | / | / | ?
CN(C)C(=O)CN(C)c1nc(-c2ccsc2)nc2ccccc12 | / | -11% | / | / | / | /
C=CCOc1ccc(NC(=O)C(C)Oc2ccccc2)cc1 (centres undefined) | / | -1% | / | / | / | /
Cc1ccc(S(=O)(=O)N2CCCCC2)cc1C(=O)Nc1ccccn1 | 1% | 6% | -1% | 0% | 2% | -5%
CC(C)(C)C(=O)Nc1nc2c(s1)CN(Cc1ccccc1)CC2 | 18µM* | -12% | ? | 0% | 9% | ?
Cn1nccc1C(=O)N1CC(N(C2CCOCC2)S(C)(=O)=O)C1 | / | 28% | / | / | / | /
SMILES | DT40 TDP1 no CPT | 12-LOX inh | ELG1 DNA repair | Gal4-VP16 FLuc | RORgamma inh | DT40 TDP1 CPT
O=C(Nc1ccc2oc(-c3cccnc3)nc2c1)c1ccc([N+](=O)[O-])o1 | 8.2µM* | 48% | ? | 10% | -6% | 6.5µM*
CC(C)=CC(O)C/C(C)=C/COc1ccc2ccc(=O)oc2c1 (centres undefined) | 9.2µM* | 26% | -10% | -3% | -2% | 7.3µM*
CCCc1nn(-c2ccccc2C)c(OC(C)=O)c1-c1ccc(NC(=O)CC)cc1 | / | 33% | / | / | / | /
O=C(NNC(=O)c1cccc2ccccc12)c1ccccc1O | ? | / | -3% | 5% | -1% | 15µM*
CN(C)S(=O)(=O)c1ccc(C(=O)Nc2nc(-c3cc4ccccc4o3)cs2)cc1 | 2.9µM* | -6% | 16% | 6.3µM* | ? | 10µM*
CNC(=O)c1cn2c(n1)CN(C(=O)OCc1ccccc1)CC2 | / | 1%[6.33 µM] | / | / | / | /
COc1ccccc1CCNC(=O)Cc1c(C)c2ccc(OC)c(C)c2oc1=O | / | 2% | / | / | / | /
CNCCCOc1ccc(C)cc1Br | -14% | ? | ? | 5% | -27% | -6%
Cc1ccc2[nH]cc(C(c3ccccc3)c3ccc(C)s3)c2c1 (centres undefined) | 18µM* | ? | / | / | / | ?
COCCNC(=O)C1(C)CCCN(Cc2ccc(OCc3ccccc3)cc2)C1 (centres undefined) | 21µM* | -4% | / | / | / | 26µM*
Cc1ccccc1-c1cc(C(=O)NCCc2ccccc2)c2ccccc2n1 | / | -19% | / | / | / | /
CCN1C(=O)C2(CCN(S(=O)(=O)c3ccc(C)c(Cl)c3)CC2)c2ccccc21 | / | -4% | / | / | / | /
CCOC(=O)C1CCN(c2nc(C)nc3c2oc2ccccc23)CC1 | 23µM* | ? | ? | 6% | -4% | 23µM*
Cc1ccc([C@H]2C[C@H](O)[C@@H](n3cc(COC(=O)c4ccccc4)nn3)CN2C(=O)c2cccs2)cc1 | ? | -36% | / | / | / | ?
COc1ccc2c(c1)c(CC(=O)Nc1ccc(C)cc1)c(C)n2C(=O)c1ccc(Cl)cc1 | 21µM* | -4% | ? | -7% | 9% | ?
CCC(C(=O)Nc1cccc(C(C)=O)c1)n1c(=O)c(-c2ccccc2NC(C)=O)nc2ccccc21 (centres undefined) | / | 0% | / | / | / | /
CN1C(=O)CC(C(=O)O)C12CCN(Cc1nc3ccsc3c(=O)[nH]1)CC2 (centres undefined) | / | 14% | / | / | / | /
CS(=O)(=O)N1CCC(OC2CCN(C(=O)Nc3ccc(Cl)cc3F)CC2)CC1 | / | 44% | / | / | / | /
CCc1ccc(N(C(=O)CCC(=O)Nc2cc(C)on2)C(C(=O)NC(C)(C)C)c2ccc(OC)cc2)cc1 (centres undefined) | 21µM* | -17% | -25% | 3% | 22% | ?
COc1ccc(-c2oc3cc(OC)c(OC(C)=O)c(OC)c3c(=O)c2OC)cc1OC(C)=O | ? | / | / | -3% | ? | ?
CC(=O)Nc1ccc(C(=O)N(CCc2ccccc2)Cc2cccs2)s1 | / | -14% | / | / | / | /
